# In the antibiotic and cytotoxicity screens of Wong et al. (2023):
# About 3,300 (8.5%) of roughly 39,000 compounds were called active. This excerpt belongs to a sample that is enriched for actives.
# System: HepG2
# Assay: cytotoxicity call (relative viability < 0.9)
# Details: 10 µM
row,SMILES,cytotoxicity call
1,COc1c(N2CC3CCCNC3C2)c(F)cc2c(=O)c(C(=O)O)cn(C3CC3)c12.Cl (centres undefined),inactive
2,COc1ccc(S(=O)(=O)Nc2cccc3c2O[C@H](CN(C)C(=O)NC(C)C)[C@H](C)CN([C@@H](C)CO)C3=O)cc1,inactive
3,CO[C@@H]1CN(C)C(=O)c2cc(NS(C)(=O)=O)ccc2OC[C@H](C)N(C(=O)C2CCCCC2)C[C@@H]1C,active
4,C[C@@H]1CCCCO[C@H](CN(C)Cc2ccc3c(c2)OCO3)[C@@H](C)CN([C@@H](C)CO)C(=O)c2cc(NS(=O)(=O)c3ccccc3)ccc2O1,inactive
5,COc1ccc(NC(=O)Nc2cccc3c2O[C@H](CN(C)Cc2ccc(Oc4ccccc4)cc2)[C@@H](C)CN([C@H](C)CO)C3=O)cc1,inactive
6,C[C@H](CO)N1C[C@H](C)[C@@H](CN(C)Cc2cccc(C(F)(F)F)c2)OCc2ccccc2-c2ccccc2C1=O,inactive
7,C[C@H]1CN([C@@H](C)CO)C(=O)Cc2cc(NS(=O)(=O)c3ccc(Cl)cc3)ccc2O[C@H]1CN(C)Cc1ccc(-c2ccccc2)cc1,active
8,C[C@H](CO)N1C[C@H](C)[C@H](CN(C)C(=O)Nc2ccc(C(F)(F)F)cc2)Oc2ccc(NC(=O)Cc3cn(C)c4ccccc34)cc2CC1=O,inactive
9,C[C@H](CO)N1C[C@H](C)[C@H](CN(C)Cc2ccc(Cl)c(Cl)c2)OCCCC[C@H](C)Oc2ccc(NS(=O)(=O)c3ccc(F)cc3)cc2C1=O,inactive
10,CC(C)(C)S(=O)N1Cc2cc(C(=O)NCc3ccc4c(c3)OCO4)nc(-c3cccc(C#CCC4CCCC4)c3)c2[C@@H]1CCO (some centres undefined),inactive
11,C[C@@H]1CN([C@H](C)CO)C(=O)c2cc(NS(C)(=O)=O)ccc2O[C@@H](C)CCCCO[C@@H]1CN(C)C(=O)c1ccncc1,inactive
12,COc1ccc(S(=O)(=O)N(C)C[C@@H]2Oc3ccc(NC(=O)NC(C)C)cc3CC(=O)N([C@H](C)CO)C[C@H]2C)cc1,inactive
13,CSc1nc2nc(N)nc(N)c2s1,inactive
14,C[C@H](CO)N1C[C@H](C)[C@@H](CN(C)C(=O)Nc2ccc(F)cc2)Oc2ccc(NS(C)(=O)=O)cc2C1=O,inactive
15,CC1(N)CCN(c2cccnc2NC(=O)c2nc(-c3ncccc3C(F)(F)F)cnc2N)CC1,inactive
16,Oc1c(Br)cc(Br)c2cccnc12,active
17,OC[C@@H]1CCCCN1,inactive
18,C[C@@H]1CN([C@H](C)CO)C(=O)Cc2cc(NS(=O)(=O)c3cccs3)ccc2O[C@@H]1CN(C)S(=O)(=O)c1cccs1,inactive
19,CC(C)NC(=O)N(C)C[C@@H]1Oc2ccc(NC(=O)NC3CCCCC3)cc2C(=O)N([C@@H](C)CO)C[C@H]1C,inactive
20,O=C(C[C@H]1C=C[C@H](NC(=O)c2cccnc2)[C@@H](CO)O1)NCCN1CCCCC1,active
21,C[C@@H]1CN([C@@H](C)CO)C(=O)c2cc(NS(=O)(=O)c3ccc(Cl)cc3)ccc2O[C@@H](C)CCCCO[C@H]1CN(C)S(=O)(=O)c1ccc(Cl)cc1,inactive
22,C[C@H](CO)N1C[C@H](C)[C@@H](CN(C)S(=O)(=O)c2cccs2)Oc2ccc(NS(=O)(=O)c3cccs3)cc2CC1=O,active
23,COc1ccc(S(=O)(=O)Nc2ccc3c(c2)C(=O)N([C@H](C)CO)C[C@@H](C)[C@@H](CN(C)S(=O)(=O)c2ccc(Cl)cc2)OCCCC[C@@H](C)O3)cc1,inactive
24,C[C@@H]1CN([C@@H](C)CO)C(=O)c2cc(NC(=O)Cn3cnnn3)ccc2O[C@@H]1CN(C)S(C)(=O)=O,inactive
25,Cc1ccc(S(=O)(=O)Nc2ccc3c(c2)C(=O)N([C@@H](C)CO)C[C@@H](C)[C@H](CN(C)Cc2ccc(-c4ccccc4)cc2)O3)cc1,inactive

row,SMILES,cytotoxicity call
1,O=C1C(NS(=O)(=O)c2ccc(Br)cc2)=C(c2ccc(OC(F)(F)F)cc2)C(=O)c2ccccc21,inactive
2,O=C(N/N=C/[C@H](O)[C@@H](O)[C@@H](O)[C@H](O)C(=O)O)c1ccccc1O,active
3,COc1cc(F)c(C(C)C)cc1-c1ccc(C(F)(F)F)cc1CN1C(=O)O[C@H](c2cc(C(F)(F)F)cc(C(F)(F)F)c2)[C@@H]1C,inactive
4,C[C@H]1CN([C@@H](C)CO)C(=O)Cc2cc(NC(=O)Nc3cccc4c3CCCC4)ccc2O[C@H]1CN(C)S(=O)(=O)c1ccc(Oc2ccccc2)cc1,active
5,C[C@H]1CN([C@@H](C)CO)C(=O)c2c(c3ccccc3n2C)-c2ccccc2CO[C@@H]1CN(C)C(=O)Nc1ccccc1C(F)(F)F,inactive
6,Cc1ccc(S(=O)(=O)N(C)C[C@H]2OCCCC[C@@H](C)Oc3ccc(NC(=O)Nc4ccc(F)cc4)cc3C(=O)N([C@H](C)CO)C[C@H]2C)cc1,inactive
7,C[C@@H]1CN([C@@H](C)CO)S(=O)(=O)c2ccc(C#CCN(C)C)cc2O[C@H]1CN(C)C,inactive
8,Clc1ccc(C(Cn2ccnc2)OCc2ccsc2Cl)c(Cl)c1 (centres undefined),inactive
9,CCCCCc1ccccn1,inactive
10,C[C@H](CO)N1C[C@H](C)[C@H](CN(C)C(=O)NC2CCCCC2)Oc2ccc(NC(=O)Cn3cnnn3)cc2CC1=O,inactive
11,C[C@@H]1CN([C@H](C)CO)C(=O)c2cc(NS(=O)(=O)c3ccccc3)ccc2O[C@H]1CN(C)Cc1ccc(-c2ccccc2)cc1,inactive
12,C[C@H]1CN([C@@H](C)CO)C(=O)c2cc(NC(=O)Nc3ccc4c(c3)OCO4)ccc2O[C@@H]1CN(C)Cc1ccc(-c2ccccc2)cc1,active
13,C[C@@H]1CCCCO[C@@H](CN(C)S(C)(=O)=O)[C@H](C)CN([C@@H](C)CO)C(=O)c2cc(NS(=O)(=O)c3ccc(F)cc3)ccc2O1,inactive
14,CCCCCCCCCCCCCCCCOc1nc2ccc(C)cc2c(=O)o1,inactive
15,C[C@H](CO)N1C[C@H](C)[C@@H](CN(C)Cc2ccc(Cl)c(Cl)c2)Oc2ccc(NS(=O)(=O)c3ccc(F)cc3)cc2CC1=O,inactive
16,COc1cccc(-c2ccc3c(c2)O[C@@H](CN(C)C(=O)C2CC2)[C@@H](C)CN([C@H](C)CO)S3(=O)=O)c1,inactive
17,C[C@H]1CCCCO[C@H](CN(C)Cc2ccc(C(F)(F)F)cc2)[C@@H](C)CN([C@@H](C)CO)C(=O)c2cc(NC(=O)NC3CCCCC3)ccc2O1,active
18,C[C@@H]1CCCCO[C@@H](CN(C)C(=O)c2ccccc2)[C@@H](C)CN([C@H](C)CO)C(=O)c2cc(NC(=O)Nc3cccc4ccccc34)ccc2O1,inactive
19,CC(C)CN1C[C@H](C(=O)O)CC1=O,inactive
20,C[C@@H]1CN([C@H](C)CO)C(=O)c2cccc(NC(=O)Nc3ccc(C(F)(F)F)cc3)c2O[C@H]1CN(C)Cc1ccc(Cl)c(Cl)c1,inactive
21,COc1cccc(NC(=O)N(C)C[C@@H]2Oc3ncc(C#Cc4ccncc4)cc3C(=O)N([C@H](C)CO)C[C@H]2C)c1,active
22,CCn1nnc2c(SCC(N)=O)ncnc21,inactive
23,C[C@@H]1CCCCO[C@@H](CN(C)Cc2ccc(C(=O)O)cc2)[C@@H](C)CN([C@H](C)CO)C(=O)c2cc(NS(=O)(=O)c3ccc(F)cc3)ccc2O1,inactive
24,Cc1ccc(S(=O)(=O)N[C@@H]2CC[C@@H](CC(=O)N3CCC(Cc4ccccc4)CC3)O[C@@H]2CO)cc1,inactive
25,CC1=CC2(CO)C(=O)[C@]3(CO3)C1[C@H]1[C@]2(C)C=C(CO)C(=O)[C@]12CO2 (some centres undefined),inactive

row,SMILES,cytotoxicity call
1,C[C@@H]1CN([C@H](C)CO)C(=O)c2cc(NS(=O)(=O)c3ccc(Cl)cc3)ccc2O[C@@H](C)CCCCO[C@H]1CN(C)S(=O)(=O)c1ccc(Cl)cc1,inactive
2,Cc1cc(O)c(C=O)c2c1C(=O)Oc1c(COC(=O)C=CC(=O)O)c(O)c(C(=O)O)c(C)c1O2,inactive
3,C=CCC[C@@H](Cc1ccc(F)cc1)C(=O)OC[C@@H](Cc1c[nH]c2ccccc12)NC(=O)[C@@H](CC=C)CC(=O)N[C@@H](CO)Cc1ccccc1,inactive
4,COCCNC(=O)C[C@@H]1CC[C@@H]2[C@H](COC[C@@H](O)CN2C(=O)Nc2ccccc2OC)O1,inactive
5,C[C@@H]1CN([C@H](C)CO)C(=O)c2cccc(NC(=O)Nc3ccc(C(F)(F)F)cc3)c2O[C@@H]1CN(C)C(=O)NC1CCCCC1,active
6,C[C@H]1CN([C@@H](C)CO)S(=O)(=O)c2ccc(C#Cc3ccncc3)cc2O[C@H]1CN(C)C(=O)C1CCOCC1,active
7,CCCCCCCCCCCCCCCC[N+](C)(C)Cc1ccccc1.[Cl-],active
8,COc1ccc(NC(=O)N(C)C[C@H]2OCCCC[C@H](C)Oc3ccc(NS(=O)(=O)c4cccs4)cc3C(=O)N([C@@H](C)CO)C[C@@H]2C)cc1,inactive
9,C[C@@H]1CN([C@@H](C)CO)C(=O)c2cccc(NC(=O)c3cnccn3)c2O[C@H]1CN(C)Cc1ccc(C(=O)O)cc1,inactive
10,COc1ccc(NC(=O)Nc2ccc3c(c2)[C@H]2C[C@@H](CC(=O)N4CCN(C)CC4)O[C@H](CO)[C@H]2O3)cc1,inactive
11,C=CCC[C@H](Cc1ccc(F)cc1)C(=O)OC[C@H](Cc1c[nH]c2ccccc12)NC(=O)[C@H](CC=C)CC(=O)N[C@@H](CO)Cc1ccccc1,inactive
12,CC(CCC(=O)O)C1CCC2C3CCC4CCCCC4(C)C3CCC12C (centres undefined),inactive
13,COc1ccc(CN(C)C[C@H]2OCCCC[C@H](C)Oc3ccc(NS(=O)(=O)c4ccc(OC)cc4)cc3C(=O)N([C@@H](C)CO)C[C@@H]2C)cc1,inactive
14,COc1ccc(S(=O)(=O)Nc2ccc3c(c2)CC(=O)N([C@H](C)CO)C[C@H](C)[C@H](CN(C)S(=O)(=O)c2ccc(C)cc2)O3)cc1,inactive
15,COc1cc(C=CC(=O)C=C(O)C=Cc2ccc(O)c(OC)c2)ccc1O,active
16,C[C@@H]1CCCCO[C@@H](CN(C)S(C)(=O)=O)[C@@H](C)CN([C@H](C)CO)C(=O)c2cc(NC(=O)c3ccncc3)ccc2O1,inactive
17,CCOc1ccc(Cc2nccc3cc(OCC)c(OCC)cc23)cc1OCC.Cl,active
18,C[C@@H]1CN([C@@H](C)CO)C(=O)c2cc(NC(=O)Cn3cnnn3)ccc2O[C@H]1CN(C)Cc1ccc(-c2ccccc2)cc1,inactive
19,Cc1ccc(NC(=O)CC(C)C)cc1,inactive
20,C[C@H](CO)N1C[C@H](C)[C@@H](CN(C)C(=O)Nc2ccc(C(F)(F)F)cc2)OCCCC[C@H](C)Oc2ccc(NS(=O)(=O)c3ccc(Cl)cc3)cc2C1=O,active
21,c1ccc2c(CSc3nc4ccccc4o3)cccc2c1,inactive
22,C[C@@H]1CN([C@H](C)CO)C(=O)c2cc(NC(=O)Cn3cnnn3)ccc2O[C@H]1CN(C)Cc1ccc(Cl)c(Cl)c1,inactive
23,O=C(O)CNS(=O)(=O)c1ccccc1F,inactive
24,C[C@H](CO)N1C[C@H](C)[C@@H](CN(C)C(=O)Nc2ccc(C(F)(F)F)cc2)Oc2ccc(NS(=O)(=O)c3ccc(F)cc3)cc2C1=O,inactive
